Source: PubChem BioAssay AID1159580 (chemical genetic matrix, 2015)
Values joined by “and” are separate entries in the source; they are usually repeats but may differ in a detail not shown here. Equal entries are not always repeated. Among all 5,500 compounds or so, about 2,000 (36%) were called active. Inconclusive results (about 18%) are left out. Cut-off read from the data, not from the text of the source: active = normalized growth mostly below about 0.91 (no sharp cut-off); inconclusive = no clear call, values can overlap the other calls; inactive = mostly above about 0.92. Some of the results follow.

Test: chemical genetic growth profiling, strain panel (AID 1159580);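 note: tested at 20 µM; growth read once vehicle control cultures reached saturation at 30 °C; 1 = growth at the plate median or of vehicle wells; lower values mean less growth of the strain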
Conditions: S. cerevisiae deletion strains, growth OD

Measured: normalized growth

COc1cc(O)c2c(=O)cc(C)oc2c1CC=C(C)C
0.78 (active) and 0.962 (inactive): locus YJL095W, strain BCK1, stronger effect = lower value
inactive: locus YAL021C, strain ccr4, stronger effect = lower value 0.99 | locus YAL026C, strain drs2, stronger effect = lower value 0.996 | locus YAL030W, strain snc1, stronger effect = lower value 0.967 | locus YBL061C, strain skt5, stronger effect = lower value 0.96 | locus YBR009C, strain hhf1, stronger effect = lower value 0.917 | locus YBR021W, strain FUR4, stronger effect = lower value 0.9 | locus YBR023C, strain chs3, stronger effect = lower value 0.941 | locus YBR171W, strain sec66, stronger effect = lower value 0.968 | locus YBR229C, strain ROT2, stronger effect = lower value 0.93 | locus YBR231C, strain swc5, stronger effect = lower value 0.98 | locus YBR279W, strain paf1, stronger effect = lower value 0.991 | locus YCL011C, strain gbp2, stronger effect = lower value 0.962 | locus YCL016C, strain dcc1, stronger effect = lower value 0.953 | locus YCL069W, strain vba3, stronger effect = lower value 0.997 | locus YCR088W, strain abp1, stronger effect = lower value 0.982 | locus YDL005C, strain med2, stronger effect = lower value 1.03 | locus YDL040C, strain nat1, stronger effect = lower value 0.986 | locus YDL101C, strain DUN1, stronger effect = lower value 0.954 | locus YDL185W, strain tfp1, stronger effect = lower value 0.929 | locus YDR001C, strain nth1, stronger effect = lower value 0.979 | locus YDR069C, strain doa4, stronger effect = lower value 0.97 | locus YDR150W, strain NUM1, stronger effect = lower value 0.946 | locus YDR159W, strain sac3, stronger effect = lower value 0.959 | locus YDR297W, strain sur2, stronger effect = lower value 0.967 | locus YDR334W, strain swr1, stronger effect = lower value 0.984 | locus YDR335W, strain msn5, stronger effect = lower value 0.986 | locus YDR388W, stronger effect = lower value 0.943 | locus YEL003W, strain gim4, stronger effect = lower value 0.957 | locus YEL037C, strain rad23, stronger effect = lower value 0.984 | locus YEL061C, strain CIN8 (second series), stronger effect = lower value 0.993 | locus YEL061C, strain CIN8, stronger effect = lower value 0.941 | locus YER015W, strain faa2, stronger effect = lower value 0.977 | locus YER016W, strain bim1, stronger effect = lower value 0.965 | locus YER110C, stronger effect = lower value 0.947 | locus YER111C, strain swi4, stronger effect = lower value 1.01 | locus YER155C, strain BEM2 (second series), stronger effect = lower value 0.903 | locus YER155C, strain BEM2, stronger effect = lower value 0.928 | locus YFR010W, strain ubp6, stronger effect = lower value 1 | locus YGL078C, strain dbp3, stronger effect = lower value 0.971 | locus YGL167C, strain pmr1, stronger effect = lower value 0.952 | locus YGL173C, strain kem1, stronger effect = lower value 0.982 | locus YGL227W, strain vid30, stronger effect = lower value 1 | locus YGL240W, strain doc1, stronger effect = lower value 0.987 | locus YGL248W, strain PDE1, stronger effect = lower value 0.898 | locus YGL253W, strain hxk2, stronger effect = lower value 0.99 | locus YGR078C, strain PAC10, stronger effect = lower value 0.874 | locus YGR135W, strain pre9, stronger effect = lower value 1 | locus YGR252W, strain gcn5, stronger effect = lower value 0.839 | locus YHR027C, strain rpn1, stronger effect = lower value 0.985 | locus YHR030C, strain SLT2, stronger effect = lower value 0.95 | locus YHR079C, strain IRE1 (second series), stronger effect = lower value 0.949 | locus YHR079C, strain IRE1, stronger effect = lower value 0.953 | locus YHR094C, strain hxt1, stronger effect = lower value 0.941 | locus YHR142W, strain chs7, stronger effect = lower value 0.884 | locus YHR200W, strain rpn10, stronger effect = lower value 0.952 | locus YIL073C, strain SPO22, stronger effect = lower value 0.849 | locus YJL092W, strain hpr5, stronger effect = lower value 0.985 | locus YJL115W, strain asf1, stronger effect = lower value 1.02 | locus YJL134W, strain LCB3, stronger effect = lower value 0.946 | locus YJL154C, strain vps35, stronger effect = lower value 1 | locus YJL164C, strain tpk1, stronger effect = lower value 0.941 | locus YJL166W, strain qcr8, stronger effect = lower value 0.967 | locus YJL168C, strain set2, stronger effect = lower value 0.965
active: locus YAL013W, strain DEP1, stronger effect = lower value 0.864 | locus YCL029C, strain bik1, stronger effect = lower value 0.872 | locus YDL035C, strain GPR1, stronger effect = lower value 0.805 | locus YDL074C, strain BRE1, stronger effect = lower value 0.748 | locus YDL192W, strain arf1, stronger effect = lower value 0.814 | locus YDR101C, strain arx1, stronger effect = lower value 0.89 | locus YDR137W, strain rgp1, stronger effect = lower value 0.817 | locus YDR162C, strain NBP2, stronger effect = lower value 0.696 | locus YDR195W, strain ref2 1.17 [resistant] | locus YDR318W, strain mcm21, stronger effect = lower value 0.806 | locus YDR392W, strain spt3, stronger effect = lower value 0.496 | locus YDR502C, strain sam2, stronger effect = lower value 0.909 | locus YER167W, strain BCK2, stronger effect = lower value 0.893 | locus YGL086W, strain mad1, stronger effect = lower value 0.876 | locus YHR013C, strain ard1, stronger effect = lower value 1.21 [resistant] | locus YHR129C, strain ARP1, stronger effect = lower value 0.919 | locus YIL066C, strain RNR3, stronger effect = lower value 0.781 | locus YIL125W, strain kgd1, stronger effect = lower value 0.93 | locus YIR030C, strain dcg1, stronger effect = lower value 0.92 | locus YJL095W, strain BCK1 (second series), stronger effect = lower value 0.905 | locus YJL129C, strain trk1, stronger effect = lower value 0.867
